Among the data in PubChem BioAssay (EPA / NIEHS) are outcome and AC50 values, retold here.

The nature of assay [1]: APR_HepG2_CellLoss_72hr: Apredica 72-hour HepG2 Assay for Cell Loss (AID 2282915). Conditions: high-content imaging. The gist of the method:
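HepG2 cells were exposed for 72 hr to compounds at 0.39–200 uM (ten concentrations, duplicate) in 0.5% v/v final DMSO. Nuclei were stained with Hoechst 33342 after 3.7% formaldehyde fixation, imaged at 20x, and counted; fits bidirectional versus DMSO.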

The nature of assay [2]: APR_HepG2_P-H2AX_72hr: Apredica 72-hour HepG2 Assay for H2AX Phosphorylation (AID 2282916).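 Also: phospho-histone H2A.x immunostain intensity per cell marking DNA damage.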 Conditions: imaging, actives raise or lower the signal. The gist of the method: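 Following 72 hr treatment with 0.39–200 uM compound, HepG2 cells were formaldehyde-fixed, permeabilized and stained for phospho-H2A.x; signal was measured by high-content imaging and fitted bidirectionally against DMSO controls.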

Assay [3] is described as follows: APR_HepG2_MitoMembPot_72hr: Apredica 72-hour HepG2 Assay for Mitochondrial Membrane Potential (AID 2282917). To be noted: imaging, actives raise or lower the signal. The method in brief:
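HepG2 cells exposed 72 h to compounds at 0.39–200 uM (0.5% v/v DMSO, duplicates); MitoTracker Red CMXRos 250 nM loaded 30 min before 3.7% formaldehyde fixation, imaged by HCS fluorescence. Bidirectional fit versus DMSO.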

Assay [4] is described as follows: APR_HepG2_MitoticArrest_72hr: Apredica 72-hour HepG2 Assay for Mitotic Arrest (AID 2282918). Conditions: high-content imaging, actives raise or lower the signal. The gist of the method:
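Read-out is phospho-histone H3 immunofluorescence with Hoechst nuclear segmentation, imaged at 20x. Human HepG2 liver cells received ten concentrations (0.39–200 uM, final DMSO 0.5% v/v) for 72 hr before fixation. Gain or loss of signal was fitted relative to DMSO.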

The nature of assay [5]: APR_HepG2_MicrotubuleCSK_72hr: Apredica 72-hour HepG2 Assay for Microtubule CSK Stabilty (AID 2282919). To be noted: HepG2 microtubule cytoskeleton, high-content imaging, actives raise or lower the signal. The gist of the method: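 HepG2 human liver cells were dosed for 72 h at ten concentrations from 0.39 to 200 uM in duplicate (0.5% v/v DMSO final). Fixed, permeabilized cells were immunostained for alpha-tubulin (Cy5) with a Hoechst counterstain and imaged at 20x.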

Assay [6] is described as follows: APR_HepG2_P-H2AX_24hr: Apredica 24-hour HepG2 Assay for H2AX Phosphorylation (AID 2282920). Conditions: high-content imaging, actives raise or lower the signal. The gist of the method:
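HepG2, 24 hr, cpd 0.39–200 uM (10 conc, duplicate), DMSO 0.5% v/v final. Fix 3.7% formaldehyde, Triton X-100 permeabilize, anti-phospho-H2A.x 1:200 + Hoechst 2 ug/mL. Imaged, bidirectional fit vs DMSO.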

A short description of assay [7]: APR_HepG2_StressKinase_72hr: Apredica 72-hour HepG2 Assay for Stress Kinase (AID 2282921). To be noted: HepG2 stress kinase (phospho-c-Jun) imaging, actives raise or lower the signal. The gist of the method: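 Fluorescence intensity of Cy3-tagged anti-phospho-c-Jun antibody, quantified per cell from Hoechst-defined nuclei across six images per well, served as the read-out following 72 h exposure (0.39–200 uM, 0.5% v/v DMSO).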

Assay [8] in a line: APR_HepG2_StressKinase_24hr: Apredica 24-hour HepG2 Assay for Stress Kinase (AID 2282922). Conditions: HepG2 stress kinase (phospho-c-Jun) imaging, actives raise or lower the signal. The gist of the method: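 HepG2 cells exposed 24 hr to compound at 0.39–200 uM (10 concentrations, duplicate), 0.5% v/v DMSO final. Fixed in 3.7% formaldehyde, permeabilized with Triton X-100, immunolabeled for phospho-c-Jun with Hoechst 33342; HCS fluorescence imaging, bidirectional fit versus DMSO.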

The nature of assay [9]: APR_HepG2_p53Act_72hr: Apredica 72-hour HepG2 Assay for p53 Activation (AID 2282923).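 Also: average cellular p53 protein immunofluorescence intensity in HepG2 cells.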 Conditions: high-content imaging, actives raise or lower the signal. The gist of the method: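 HepG2 monolayers receive test compounds in duplicate at ten concentrations (0.39 through 200 uM) for 72 hr. They are then formaldehyde-fixed, antibody-labelled for p53, Hoechst-stained and imaged, with activity fitted bidirectionally versus DMSO.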

Assay [10] is described as follows: APR_HepG2_MitoMass_72hr: Apredica 72-hour HepG2 Assay for Mitochondrial Mass (AID 2282924).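 Also: MitoTracker Red CMXRos stain intensity per cell imaged as mitochondrial mass.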 Conditions: high-content imaging, actives raise or lower the signal. The method in brief: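 HepG2 cells were exposed for 72 hr to compounds at 0.39–200 uM (ten concentrations, duplicate, 0.5% v/v DMSO final). Live cells were stained with 250 nM MitoTracker Red CMXRos for 30 min, then fixed in 3.7% formaldehyde and imaged by HCS fluorescence.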

The term AC50 denotes the concentration giving half of the maximal activity seen.

Molecules are shown by their SMILES. Active and inactive are the calls of the source. The calls were made as follows: active = hit-call score of the fitted dose curve at least 0.9, where 1 is the maximum; inactive = score below 0.9.

Turning to `CCOC(=O)CCC(=O)OCC`, the result in assay [1], in assay [2], in [3], in assay [4], in assay [5] and in assay [6] was inactive. Also, the call in [7], in assay [8], in assay [9] and in assay [10] was inactive.
For `O=C(O)CCCCC(=O)O`, the result in [1], in assay [2], in [3], in assay [4], in assay [5] and in assay [6] was inactive. The molecule was classed as inactive in assay [7], in assay [8], in assay [9] and in [10].
For `Cc1ccc(Cl)cc1`, the molecule was classed as inactive in [1], in assay [2], in assay [3], in [4], in assay [5] and in [6]. The molecule was called inactive in [7], in [8], in assay [9] and in assay [10].
Consider `CCOC(=O)C(C)(C)Oc1ccc(Cl)cc1`, for which the call in assay [1], in [2], in [3], in assay [4], in assay [5] and in assay [6] was inactive. Moreover, the call in assay [7], in assay [8], in assay [9] and in assay [10] was inactive.
Take `COc1ccc(S(=O)(=O)N2C(=O)[C@@](c3ccccc3OC)(N3C[C@H](O)C[C@H]3C(=O)N(C)C)c3cc(Cl)ccc32)c(OC)c1`: the AC50 was 61 µM (active) in assay [1]; 106 µM (active) in [2]; 40.7 µM (active) in [4]; 68.2 µM (active) in assay [6]; 100 µM (active) in [7]; 100 µM (active) in [9]. The AC50 in [10] is 65.7 µM (active). Moreover, the result in assay [3], in [5] and in [8] was inactive.
Regarding `CCOc1ccc2c(c1)C(C)=CC(C)(C)N2`, the AC50 in [1] is 103 µM (active); in [2], 92.7 µM (active); in [4], 78.2 µM (active); in assay [6] it was 72.7 µM (active); in assay [9] it was 76.1 µM (active). Besides, the outcome in assay [3], in [5], in [7], in assay [8] and in assay [10] was inactive.
With `CCCCCCOCCO`, the molecule was classed as inactive in [1], in [2], in assay [3], in [4], in assay [5] and in assay [6]. Also, the call in assay [7], in [8], in [9] and in [10] was inactive.
`NCC1(Cc2noc(=O)[nH]2)CCCCC1`: the outcome in [1], in [2], in assay [3], in assay [4], in assay [5] and in [6] was inactive. For the same molecule, the call in assay [7], in assay [8], in [9] and in [10] was inactive.
Regarding `CC(C)(C)c1cc(O)c(C(C)(C)C)cc1O`, the AC50 in [1] is 51.6 µM (active); in [2] it was 36 µM (active); in assay [3], 104 µM (active); in assay [4], 11.8 µM (active); in assay [6] it was 79.4 µM (active); in [8] it was 93.1 µM (active). In addition, the half-maximal activity concentration (AC50) in assay [9] is 12.5 µM (active). The result in assay [5], in [7] and in [10] was inactive.
Turning to `C[Si]1(C)O[Si](C)(C)O[Si](C)(C)O[Si](C)(C)O1`, the molecule was called inactive in [1], in [3], in assay [4], in assay [5], in assay [6] and in assay [7]. The result in assay [8], in assay [9] and in assay [10] was inactive.
`CNCc1cc(F)ccc1Oc1ccc(Cl)c(Cl)c1`: the AC50 in assay [1] was 56.9 µM (active); in assay [2], 59.5 µM (active); in assay [4] it was 32.6 µM (active); in [6], 74.4 µM (active); in [9], 63 µM (active); in assay [10], 178 µM (active). In addition, the molecule was classed as inactive in assay [3], in assay [5], in [7] and in assay [8].
In the case of `CC1(C)NC(=O)NC1=O`, the result in assay [1], in assay [2], in assay [3], in assay [4], in assay [5] and in [6] was inactive. Also, the result in [7], in assay [8], in assay [9] and in assay [10] was inactive.
Consider `CC(=O)Oc1ccccc1C(=O)O`, for which the call in assay [1], in assay [2], in assay [3], in [4], in [5] and in assay [6] was inactive. The call in assay [7], in assay [8], in assay [9] and in assay [10] was inactive.
For the molecule `C=CCc1ccc(O)c(OC)c1`, the molecule was classed as inactive in assay [1], in assay [2], in [4], in [5], in assay [6] and in [7]. Further, the molecule was classed as inactive in assay [8], in assay [9] and in assay [10]. Moreover, in [3], the AC50 is 68.6 µM (active).
Take `CCCCCCCCCCCC(=O)OC`: the molecule was called inactive in [1], in assay [2], in assay [3], in assay [4], in [5] and in assay [6]. Besides, the molecule was called inactive in assay [7], in assay [8], in assay [9] and in [10].
For `COc1ccc(C)cc1N`, the call in assay [1], in assay [2], in assay [3], in [4], in [5] and in assay [6] was inactive. In addition, the call in assay [7], in [8], in assay [9] and in assay [10] was inactive.
As for `Oc1ccc2ccccc2c1N=Nc1ccccc1`, the AC50 is 0.606 µM (active) in assay [1] and 0.0806 µM (active) in assay [10]. Also, the outcome in [3], in [4], in assay [5], in assay [6], in [7] and in [8] was inactive. Moreover, the molecule was classed as inactive in assay [9].
In the case of `FC(F)(F)C(F)(F)C(F)(F)C(F)(F)C(F)(F)C(F)(F)CCI`, the outcome in [1], in assay [2], in [3], in [4], in [5] and in [6] was inactive. Further, the molecule was called inactive in [7], in [8], in [9] and in assay [10].
Regarding `Cc1ccc(C)c(C)c1`, the call in [1], in assay [3], in [4], in [5], in assay [6] and in [7] was inactive. For the same molecule, the molecule was called inactive in [8], in [9] and in assay [10].
As to `CCCCc1ccc2c(n1)[C@@H](c1ccc(OC)cc1C[C@H](C)C(=O)O)[C@H](C(=O)O)[C@H]2c1ccc2c(c1)OCO2`, the molecule was called inactive in assay [1], in [3], in assay [4], in assay [5], in assay [6] and in assay [7]. Further, the molecule was classed as inactive in assay [8], in assay [9] and in assay [10].
As for `Clc1cc(Cl)c(Cl)cc1Cl`, the outcome in assay [1], in [3], in assay [4], in assay [5], in assay [6] and in [7] was inactive. The call in [8], in assay [9] and in assay [10] was inactive.
For `CC1(C)CC(N=C=O)CC(C)(CN=C=O)C1` (centres undefined), the molecule was classed as inactive in assay [1], in assay [3], in [5], in assay [7], in [8] and in assay [9]. Further, in [10], the molecule was classed as inactive. In addition, the AC50 was 93.1 µM (active) in [4] and 101 µM (active) in [6].
